Screen size: about 310,000 compounds; about 17,000 (5.5%) were called active. About 11% were inconclusive and are not listed. Calls come from the whole dose curve; as a rule, active = well fitted inhibition curve with a large enough effect; inconclusive = small, poorly fitted or top-dose-only effect, or effect the other way; inactive = no such curve, though single readings can be large or run the other way. Shown is part of a subset that was picked to be rich in actives.
What follows are compounds tested against Nuclear receptor ROR-gamma (Mus musculus) (UniProt P51450) (assay: qHTS for inhibitors of ROR gamma transcriptional activity). Details: Drosophila S2 Gal4-RORgamma UAS-luciferase reporter, 20 h; series mostly up to 53.6 µM; activity change, negative = inhibition: at the top concentration.
Sequence of Nuclear receptor ROR-gamma (Mus musculus) (P51450 whole entry, looked up, the tested form may be a part): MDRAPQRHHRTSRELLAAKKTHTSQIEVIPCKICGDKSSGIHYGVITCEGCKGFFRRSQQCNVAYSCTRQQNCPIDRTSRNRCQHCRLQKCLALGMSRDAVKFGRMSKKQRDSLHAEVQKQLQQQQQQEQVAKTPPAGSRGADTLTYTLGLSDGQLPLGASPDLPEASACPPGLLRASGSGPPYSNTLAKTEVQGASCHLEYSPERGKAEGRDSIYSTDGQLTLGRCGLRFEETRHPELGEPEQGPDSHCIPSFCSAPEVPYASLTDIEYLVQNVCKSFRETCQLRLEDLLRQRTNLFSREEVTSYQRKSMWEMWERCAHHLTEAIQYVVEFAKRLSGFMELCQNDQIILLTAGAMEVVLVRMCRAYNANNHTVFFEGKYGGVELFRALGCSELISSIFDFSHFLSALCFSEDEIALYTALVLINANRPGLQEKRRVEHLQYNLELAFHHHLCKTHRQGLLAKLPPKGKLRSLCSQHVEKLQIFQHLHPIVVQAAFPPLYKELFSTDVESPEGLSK
Method in brief: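 Stably transfected Drosophila Schneider cells are the test system, with ROR gamma fused to Gal4 and luciferase under UAS control; luminescence is read after 20 hr of 700 uM copper sulfate induction at ambient temperature.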
% is set by controls: 0 for no effect and ±100 for the full control effect; potency is the fitted concentration of half-maximal effect.
Note: nearly all actives have a fitted effect of over 60% in size.

Activity change, negative = inhibition, inactive:
COc1ccc(OC)c(NC(=O)C2CCCN2S(=O)(=O)c2cccc3nsnc23)c1 (centres undefined) -27.5%
CC(C)(COC(=O)Nc1ccccc1)COC(=O)Nc1ccccc1 -2.91%
O=C(Nc1ccccc1F)c1ccc2c(c1)OCO2 -29.1%
O=C(NCc1ccc2c(c1)OCO2)c1cc(F)c(F)cc1Cl -6.24% [at 1.91 µM]
CCCc1cc(C(=O)N2CCCC(CO)(CCCc3ccccc3)C2)n(C)n1 (centres undefined) 44.2%
CCOC(=O)C1(Cc2ccccc2C)CCCN(C(=O)CCc2c(C)noc2C)C1 (centres undefined) -5.53%
Cc1cc(C)cc(NC(=O)NCc2ccccn2)c1 11.9%
Oc1cccc(C2c3[nH]c4ccccc4c3CCN2Cc2cnn(-c3ccccc3)c2)c1 (centres undefined) 17.3%
CCCCNC(=O)c1ccc(-n2c(=S)[nH]c3ccccc3c2=O)cc1 -16.4%
Cc1ccc(Cn2c(=N)c(S(=O)(=O)c3ccc(C)cc3)cc3c(=O)n4ccccc4nc32)cc1 -23.8%
CCOC(=O)N1CCN(Cc2nc(N)nc(Nc3ccc(C)cc3)n2)CC1 -14.9%
CCCCc1nc2c(=O)[nH]c3ccccc3c2o1 5.13%
CC(=O)Nc1ccc(/C=N/Nc2ccc(C(=O)c3c(C)cc4ccccn34)cc2[N+](=O)[O-])cc1 0%
Cc1ccc(/C([O-])=C(/C(=S)NCc2ccco2)[n+]2ccccc2)cc1[N+](=O)[O-] -3.72%
Cc1ccc(N(C(=O)c2snc(C(N)=O)c2N)C(C(=O)NCC2CCCO2)c2c[nH]c3ccccc23)cc1 (centres undefined) 19.8%
O=C(CN1CCN(C(=O)C2CCCO2)CC1)Nc1c(Cl)cccc1Cl (centres undefined) 6%
CCOC(=O)N1CCN(Cc2nc3cc(NC(C)=O)ccc3n2C)CC1 3.25%
O=C(C[C@H]1C(=O)N(c2ccc(F)c(F)c2)C[C@@H]1Cc1ccccc1)Nc1ccccc1 44.7%
CCCCN(CC)C(=O)C1CCCN(S(=O)(=O)c2cccc3nsnc23)C1 (centres undefined) 3.5%
Cc1ccc(-c2ccnc3[nH]n(-c4ccccc4)c(=O)c23)cc1 22%
CCOC(=O)C(C)Sc1nc2ccccc2c(=O)n1CC1CCCCC1 (centres undefined) 13.1%
O=C(NNS(=O)(=O)c1ccc([N+](=O)[O-])cc1)C1CCCCC1 -7.5%
COc1cc(C(=O)NCC2(c3ccccc3)CCCC2)ccc1OC(C)C -1.02%
CCOC(=O)c1c(C)c(C(=O)NCCc2ccc(S(N)(=O)=O)cc2)c(C)n1CC -16.7%
Cc1ccc(S(=O)(=O)NCC(=O)N2CCOCCOCCOCCOCC2)cc1 -12.4%
COc1ccc(C(=O)O/N=C(\N)c2ccccn2)cc1[N+](=O)[O-] -42.4% [at 1.91 µM]
Cc1ccc(NC(=O)c2csc3c2CCCC3)cc1 12.7%
COC(=O)c1cc(C(=O)NC(C)C2CC3CCC2C3)cc([N+](=O)[O-])c1 (centres undefined) -8.79%
Cc1ccc2nc(N(CCN(C)C)C(=O)C3=COCCO3)sc2c1 -8.72%
O=C1c2ccccc2S(=O)(=O)N1Cc1c(F)cccc1Cl 14.6%
O=C(CCc1ccccc1)Nc1ccnn1C1CCN(Cc2ccc(OCCO)cc2)CC1 -4.43%
COc1cccc(/C=N/NC(=O)c2cccc([N+](=O)[O-])c2)c1OS(=O)(=O)c1ccc(C)cc1 -19.9%
CC(C(=O)c1ccc(-c2ccccc2)cc1)[n+]1cccc(Br)c1 (centres undefined) 44.4%
COc1ccc2[nH]c(=O)c(CN(Cc3cccnc3)S(=O)(=O)c3ccccc3F)cc2c1 21.1%
CCc1nnc(NS(=O)(=O)c2ccc(N=Cc3c(C)[nH]n(-c4ccc(C)cc4)c3=O)cc2)s1 -0.213%
Cc1ccc(SCCSc2ncccn2)cc1 -11%
O=C(CN1CCN(Cc2ccccc2)CC1)Nc1ccc(F)c(F)c1 -18.2%
CCOc1ccc(CCNC(=O)Nc2ccccc2)cc1OCC 7.93%
O=C(c1ccc(Cl)cc1)n1cnc2ccccc21 -14.8%
Cc1ccccc1NC(=O)N1CCCC1C(=O)NCc1ccccc1 (centres undefined) 24.5%
O=C(NC(Cc1ccccc1)C(=O)O)/C(=C\c1ccccc1)NC(=O)c1ccco1 (centres undefined) -19.7%
Cc1c(C)c(C)c(S(=O)(=O)N2CCC3(CC2)OCCO3)c(C)c1C -34.3%
CC(C)[C@@H]1COC(c2cccc(C3=N[C@H](C(C)C)CO3)c2)=N1 -41.6%
CCc1cccc(CC)c1NC(=S)Nc1ccc2cn[nH]c2c1 -26.6%
COc1cc(C(=S)NCc2ccccc2)cc(Br)c1O 15.3%
NC(N)=N/N=C/c1ccc(Cl)c([N+](=O)[O-])c1 2.73%
COC(=O)C1(C)CC1(c1ccccc1)c1ccccc1 (centres undefined) 28%
O=C1CCN(Cc2ccccc2)CCN1[C@H](CSc1ccccc1)c1ccccc1 6.36%
O=C1CCN(C(=S)NCCc2ccccc2)CC1 6.62%
CC1(C)C(C=C(Cl)Cl)C1C(=O)NC(O)C(=O)c1ccccc1 (centres undefined) 2.63%
O=c1ccc2cc(S(=O)(=O)NCCCc3ccccc3)ccc2[nH]1 -6.85%
CCN1CCN(C2CCCCC2NS(=O)(=O)c2ccc(Cl)cc2)CC1 (centres undefined) 10.5%
CC(C)=C(NC(=O)c1ccco1)C(=O)NCCc1nc2ccccc2[nH]1 -9.69%
CCCCSCCCNC(=O)C1CCC(CNS(=O)(=O)c2ccc(NC(C)=O)cc2)CC1 (centres undefined) 36.7%
CCC(=O)Nc1ccc(C(=O)NNC(=O)c2ccc(Cl)cc2)cc1 10%
COc1cc(C(=O)OC2CCOC2=O)c([N+](=O)[O-])cc1OC (centres undefined) -3.43%

Potency, active:
CC(=O)c1ccc(Oc2cc(C)nc(-n3nc(C)cc3C)n2)cc1 14.1 µM
COc1ccc(-c2nn(-c3ccccc3)cc2/C=N/Nc2ccccn2)cc1OC 7.08 µM
Clc1cccc(CN2COc3c(cc(Cl)c4cccnc34)C2)c1 0.562 µM
O=C1CSC(=S)N1c1ccc(O)cc1 12.6 µM
c1ccc2sc(NN=C3CCCC3)nc2c1 7.94 µM
CC1=NN(C(=O)c2ccccc2Br)C(O)(c2cccnc2)C1 (centres undefined) 5.62 µM
CNC(=S)N/N=C/c1ccc(N2CCOCC2)s1 1.26 µM
CC1(C)C2CC=C(/C=N/NC(=O)c3ccc(Cl)cc3)C1C2 (centres undefined) 12.6 µM
O=C(Cn1nnc(-c2ccccc2)n1)N/N=C/c1ccc(-c2ccc(Cl)cc2)o1 7.08 µM
CCC1(C)Cc2c(sc3[nH]c(=S)n(Cc4ccccc4)c(=O)c23)CO1 (centres undefined) 0.708 µM
COCCCNC(=S)NC(=O)c1ccccc1 12.6 µM
Cc1cccc(CS(=O)(=O)c2ncc(Cl)c(C(=O)Nc3ccc(F)cc3)n2)c1 6.31 µM
Cc1cccc(N=C2NN=C(c3c[nH]c4ccccc34)CS2)c1 4.47 µM
